High-throughput results as filed in PubChem.
AddAB inh: growth inhibition of E. coli expressing H. pylori AddAB, primary screen, AddAB inhibitor project, absorbance. inhibition, % at 11.9 µM. 330,000 tested, 0.29% active. AID 435030, 2010; in the data active = inhibition above about 12%;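 also: 0% = vehicle wells of infected cells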
E coli growth-1: E. coli V3065 growth inhibition, primary screen, counter-screen for AddAB inhibitor project, absorbance, OD600; 18 h; inhibition, % at 11.9 µM; 330,000 tested, 0.27% active;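 active = inhibition above the campaign's mean inhibition across all tested compounds plus 3 SD, cut at about 9.9% in these data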;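 also: uninfected addAB+ strain grown without phage in ampicillin broth; 0% = DMSO wells and 100% = ciprofloxacin 0.95 µg/ml wells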
phage Ecoli inh: growth loss of phage-infected E. coli, primary screen, RecBCD inhibitor project, absorbance, with phage, HTS. inhibition, % at 11.9 µM. 360,000 tested, 0.26% active; in the data active = inhibition above about 11%
E coli growth-2: E. coli growth inhibition, primary screen, OD600; Escherichia coli growth, 23 h; stronger effect = lower value; OD600 absorbance (concentration not given with the values); 330,000 tested, 0.21% active;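 active = OD600 absorbance below the run mean of sample wells minus 3.6 SD, in any replicate, cut at about 0.56 in these data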
Tat transport: E. coli Tat export inhibitors, primary screen, MC4100, TorA-mCherry reporter, fluorescence, single point. inhibition, % at 10 µM. 340,000 tested, 0.036% active;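 active = mean replicate inhibition at least 50% and at least half of replicates individually reaching 50%; inconclusive = only one of the two criteria met; inactive = neither criterion met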;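 also: exported cargo escapes ClpAP degradation while cytoplasmic cargo is degraded and loses fluorescence; 0% = median of neutral control wells and 100% = median of NaSCN control wells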
AddAB conf: growth loss of phage-infected E. coli expressing H. pylori AddAB, confirmation, AddAB inhibitor project, absorbance, E. coli V3065, T4 phage, triplicate; shares compounds with AddAB inh; OD; T4 phage with gene 2 nonsense mutations; inhibition, % at 11.9 µM; 880 tested, 64% active; AID 488942, 2010;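 active = mean inhibition above a set limit taken from the earlier primary screen, cut at about 13% in these data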;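 also: higher means less bacterial growth since AddAB block lets phage replicate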
RecBCD counter: growth loss of RecBCD+ E. coli with mutant T4 phage, counter-screen for AddAB inhibitor project, absorbance, V66 E. coli; OD growth; shares compounds with AddAB inh; inhibition, % at 11.9 µM; AID 488955, 2010; 880 tested, 73% active;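 active = mean inhibition above the mean of solvent-only control wells plus 3 SD, cut at about 4% in these data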;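 also: optical density read after an 18 h incubation at 37 °C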
bact viab count: bacterial viability inhibition counter-screen, confirmation, counter-screen for AddAB inhibitor project, absorbance; 880 tested, 35% active; shares compounds with AddAB inh; AID 488956, 2010; absorbance (AddAB counterscreen); inhibition, % at 11.9 µM; in the data active = inhibition above about 25%
* hit, by the source's call; ? = inconclusive; . = not tested or not shown. Shown are actives, neighbours in structure and some others; about 0.5% of the full set was active somewhere.

SMILES | AddAB inh | E coli growth-1 | phage Ecoli inh | E coli growth-2 | Tat transport | AddAB conf | RecBCD counter | bact viab count
S=C(NCCCc1ccccc1)Nc1ccc(Cl)cc1 | 12.3* | 7.5 | 8.6 | 0.581 | -1.3 | 11.3 | 11.6* | 6.2
O=[N+]([O-])c1cc2cccnc2c2ncccc12 | 8.3 | 7.0 | 4.8 | 0.588 | . | . | . | .
COc1cc(NS(=O)(=O)c2ccc(NC(=S)NC(=O)c3sc4ccccc4c3Cl)cc2)ncn1 | 12.9* | 4.8 | 7.8 | 0.719 | 5.7 | -1.9 | 2.0 | -0.4
[O-][n+]1cccc2c(Br)cc(Br)c(O)c21 | 39.5* | 39.9* | 43.4* | 0.237* | -7.5 | 37.5* | 46.6* | 40.6*
O=C1NCCCc2c1oc1ccc(O)cc21 | 100.2* | 98.5* | 2.0 | 0.709 | 4.6 | -6.0 | -1.4 | -1.6
COc1ccc(/C=N/N2CCOCC2)cc1O | 0.5 | -1.6 | 0.8 | . | 1.6 | . | . | .
COc1c(N2CCN[C@H](C)C2)c(F)cc2c(=O)c(C(=O)O)cn(C3CC3)c12 | 101.8* | 102.8* | . | . | . | 100.2* | 99.7* | 100.8*
O=C(N/N=C\c1cccc(F)c1)c1ccc(Cn2cc(Br)c([N+](=O)[O-])n2)o1 | 27.1* | 18.8* | 5.8 | . | -5.6 | 54.4* | 7.7* | 41.3*
COc1cccc(C(=O)NC2C(=O)N3C(C(=O)O)=C(COC(C)=O)CSC23)c1 (stereo not given) | 1.3 | -0.3 | 0.7 | . | 0.1 | . | . | .
CC1CCCCN1Cc1nc2c(c(=O)n(C)c(=O)n2C)n1Cc1c(F)cccc1Cl (stereo not given) | 34.7* | 25.0* | . | 0.725 | -0.2 | -4.6 | -1.4 | -3.3
Cc1ccc(S(=O)(=O)N2CCC(C(=O)OCc3ccccc3)CC2)cc1C | 21.5* | 8.0 | -0.7 | 0.63 | 10.1 | -4.9 | -0.6 | -3.5
Nc1nc(Cl)nc2c1ncn2[C@@H]1O[C@H](CO)[C@@H](O)[C@H]1O | -1.6 | 0.3 | 4.6 | . | 5.1 | . | . | .
Cc1nnc(SCC2=C(C(=O)O)N3C(=O)C(NC(=O)Cc4ccccc4)C3SC2)s1 (stereo not given) | 1.9 | -0.9 | 2.4 | 0.6 | 8.2 | . | . | .
O=c1oc(Nc2cccc(F)c2)nc2ccccc12 | 4.4 | 0.7 | 1.8 | 0.666 | -6.8 | . | . | .
Cc1ccc(C(=O)NN=Cc2ccc(S(=O)(=O)O)o2)c(Cl)c1 | . | . | . | 0.753 | . | . | . | .
Nc1c(S(=O)(=O)c2ccccc2)c2nc3ccccc3nc2n1N=Cc1cccc(O)c1 | . | . | . | 0.762 | . | . | . | .
CC(=NNC(=O)c1cccc(O)c1)c1cccc(NC(=O)c2ccc(F)cc2)c1 | . | . | . | 0.664 | . | . | . | .
Cc1cn([C@H]2C[C@H](O)[C@@H](COS(=O)(=O)O)O2)c(=O)[nH]c1=O | 0.9 | 0.0 | 0.1 | . | -8.1 | . | . | .
CC1CCCN(Cc2nc3c(c(=O)n(C)c(=O)n3C)n2Cc2c(F)cccc2Cl)C1 (stereo not given) | 98.6* | 16.2* | -1.2 | 0.784 | -11.0 | -1.2 | 0.7 | -1.6
Cc1ccc(C=NNC(=O)CSc2nnc(-c3ccccc3)n2-c2ccc(Cl)cc2)o1 | . | . | . | 0.686 | . | . | . | .
O=C(Nc1ccc(Cl)cc1)ON=C1CCCC1 | 23.0* | 8.6 | 4.3 | 0.66 | -7.9 | -1.6 | 0.8 | -2.0
CCCOc1ccc(C(=O)NC(=S)N2CCN(c3ncc4c(=O)c(C(=O)O)cn(CC)c4n3)CC2)cc1 | . | . | 3.0 | . | . | . | . | .
CC(=NNS(=O)(=O)c1ccc(C)cc1)c1cccc(NC(=O)c2cccc(Cl)c2)c1 | . | . | . | 0.792 | . | . | . | .
CCOc1ccc(NC(=S)N2CCn3c(nc4ccccc43)C2)cc1 | 20.8* | 13.3* | . | . | . | 28.3* | 19.1* | 24.2
O=C(NCc1ccccc1)C(=O)NCC1OCCN1S(=O)(=O)c1cccs1 (stereo not given) | -1.4 | 0.0 | 2.2 | 0.679 | -5.2 | . | . | .
SMILES | AddAB inh | E coli growth-1 | phage Ecoli inh | E coli growth-2 | Tat transport | AddAB conf | RecBCD counter | bact viab count
O=C(O)CC1c2cc(F)ccc2S(=O)(=O)N1C1CCN(Cc2ccccc2)CC1 (stereo not given) | . | . | . | 0.697 | . | . | . | .
CCN1CC2C3C(=O)N(C)C(=O)C3[C@](C)(C1=O)N2C(=O)c1ccc(C(C)(C)C)cc1 (stereo not given in full) | . | . | . | 0.658 | . | . | . | .
O=C1c2ccccc2NC(c2cccc(F)c2)N1Cc1ccccc1 (stereo not given) | 1.0 | -0.8 | 0.9 | 0.619 | -4.2 | . | . | .
COc1ccccc1/C=C1\SC(=S)N(CCC(=O)NNC(=O)c2ccccc2O)C1=O | 19.6* | 18.2* | . | 0.751 | 0.1 | 15.4* | 18.7* | 13.9
O=C(CSc1nc2ccccc2o1)Nc1ccc(N2CCOCC2)cc1 | 13.2* | 13.4* | 10.2 | 0.565 | -10.6 | 14.6* | 9.7* | 12.0
O=C(Nc1ccc(F)c(Cl)c1)Nc1ccc(Cl)cn1 | -1.0 | -0.8 | 3.7 | 0.719 | -0.2 | . | . | .
O=C(Cn1cnc2ccccc2c1=O)Nc1ccc2c(c1)OCO2 | 1.1 | 2.5 | 5.0 | 0.684 | 1.9 | . | . | .
NS(=O)(=O)c1cc2c(cc1Cl)NCNS2(=O)=O | 55.1* | 38.0* | 3.3 | 0.714 | -8.9 | 100.4* | 6.2* | 74.8*
CC(NC(=O)c1[nH]cnc1C(=O)Nc1ccc(CNC(=O)OC(C)(C)C)cc1)C(=O)OCc1ccccc1 (stereo not given) | . | . | . | 0.713 | . | . | . | .
O=C(Nc1cccc(NC(=O)c2cccs2)c1)c1ccc([N+](=O)[O-])o1 | 27.3* | 16.2* | 10.6 | 0.409* | -13.4 | 95.8* | 9.4* | 28.2*
COc1cc(NS(=O)(=O)c2ccc(NC(=O)c3ccco3)cc2)nc(OC)n1 | 62.5* | 3.6 | 0.8 | 0.709 | -1.8 | -0.5 | 0.6 | -2.6
Oc1cc(-c2ccc(N3CCCCC3)nc2)cc2cccnc12 | 15.9* | 14.5* | . | . | 3.9 | 10.5 | 14.7* | 12.5
COc1ccc([N+](=O)[O-])cc1NC(=O)C(C)OC(=O)C1CCC1 (stereo not given) | 97.8* | 94.7* | -0.4 | 0.616 | -10.8 | -3.1 | -1.6 | -4.9
COCC1=C(C(=O)OC(C)OC(=O)OC(C)C)N2C(=O)[C@@H](NC(=O)/C(=N\OC)c3csc(N)n3)[C@H]2SC1 (stereo not given in full) | -0.9 | 2.2 | 7.4 | . | -3.7 | . | . | .
O=C(N/N=C\c1ccc2c(c1)OCO2)c1ccc(Cn2cc(Br)c([N+](=O)[O-])n2)o1 | 23.3* | 19.5* | 2.3 | . | -4.8 | 6.0 | 0.1 | 1.6
COc1ccc(S(=O)(=O)N(Cc2ccc(OC)c(OC)c2)Cc2ccco2)cc1 | 1.9 | 0.6 | 2.8 | 0.768 | -1.3 | . | . | .
COC(=O)c1cc(S(=O)(=O)NCc2ccc(F)cc2)cn1C | 15.3* | 5.4 | 2.4 | 0.741 | -0.8 | -1.1 | 0.5 | -2.3
O=C(NC(NC(=S)Nc1ccccc1O)C(Cl)(Cl)Cl)c1ccco1 (stereo not given) | 9.0 | 3.8 | 5.6 | 0.607 | -14.3 | . | . | .
